D1 PAM: enhances dopamine response at the human D1 receptor. HEK293 TREx D1 cells, calcium flux, dopamine EC20 potentiation. potentiation, % at 10 µM. 0.036% of 360,000 active; in the data active = potentiation above about 30%; also: 0% is about no effect
Target sequence (P21728 whole entry, looked up): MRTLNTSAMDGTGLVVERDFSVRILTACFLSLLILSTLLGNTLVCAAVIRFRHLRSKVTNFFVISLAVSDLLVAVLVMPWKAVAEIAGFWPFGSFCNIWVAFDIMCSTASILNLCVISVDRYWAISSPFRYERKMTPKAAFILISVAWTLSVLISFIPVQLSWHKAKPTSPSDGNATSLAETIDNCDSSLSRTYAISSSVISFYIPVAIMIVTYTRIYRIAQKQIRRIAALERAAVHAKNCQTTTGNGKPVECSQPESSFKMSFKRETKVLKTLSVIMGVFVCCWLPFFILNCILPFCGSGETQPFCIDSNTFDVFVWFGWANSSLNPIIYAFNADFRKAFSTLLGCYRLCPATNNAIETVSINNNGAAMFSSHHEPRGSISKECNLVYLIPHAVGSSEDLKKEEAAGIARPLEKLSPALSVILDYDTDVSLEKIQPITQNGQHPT
DRD3 antagonist: blocks the human D3 dopamine receptor. D3R cells, DiscoveRx beta-arrestin luminescence, antagonist mode; stronger effect = lower value. max response, negative = inhibition, %. 2.5% of 360,000 active. AID 652054; in the data active = max response below about -50%; inconclusive = no clear call, values can overlap the other calls; also: % is scaled to controls: 0 for no effect and ±100 for the full control effect
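Cells expressing the human receptor were seeded at 1500 cells/well, incubated overnight at 37 degrees C in 5% CO2, then exposed to library compounds with dopamine controls for 90 minutes at 37 degrees C before luminescent detection.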
D1 ag: agonists of human D1 dopamine receptor; HEK293 T-REx D1 cells, calcium flux, agonist mode; activation, % at 2 µM; 1% of 360,000 active; AID 504660; in the data active = activation above about 30%; also: 0% is about no effect
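Agonism was scored from calcium flux recorded over 180 s (1 read/s) after pintool compound addition, following a 10-cycle baseline. Cells were inducible force-coupled HEK293 TREx D1, plated overnight at 30 C and loaded with no-wash calcium dye.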
D1 antagonist: blocks dopamine activation of the human D1 receptor; 3.2% of 360,000 active; P21728; HEK293 TREx D1 cells, calcium flux, dopamine EC80; stronger effect = lower value; activity change, negative = inhibition, % at 10 µM; AID 504652; in the data active = activity change below about -30%; also: % is scaled to controls: 0 for no effect and ±100 for the full control effect
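HEK293 T-REx cells expressing inducible, force-coupled D1 receptor; no-wash Ca dye, 30–90 min RT. Cmpd → 180 s read at 1 Hz → EC80 DA → 180 s read.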
BCR signal inh: blocks chronic active B-cell receptor signaling; ABC-DLBCL IkBa-CBG/CBR reporter, luminescence ratio, 4 h; Potency, µM (top dose mostly 46.1 µM), for inactives: at the top dose activity change, negative = inhibition, hits mostly inhibitors; 0.05% of 340,000 active; AID 493014; active = well fitted inhibition curve with a large enough effect in the signal ratio, with a control signal flat, not every such curve was filed as active; inconclusive = small, poorly fitted or top-dose-only effect, or effect the other way, or a change in a side signal; the % refers to the signal ratio;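 also: potency is read from the fitted curve at half-maximal effect; plate controls were basal doxycycline-induced cells for no effect and cells given 10 µM MG132 for full effect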
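Cell line TMD8 (human ABC DLBCL), stably expressing tet-inducible CBG68-IkBa fusion and CBR; IMDM/0.5% FBS; cpd up to 46 uM; dox induction, 4 h, 37C/5% CO2; dual luminescence; green/red ratio; MG132 control.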
DRD3 agonist: D3 dopamine receptor (human) agonism; P35462; D3R DiscoveRx beta-arrestin cells, luminescence, 90 min; max activation, %; 0.58% of 410,000 active; in the data active = max activation above about 30%; also: 0% is about no effect
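Cells at 1500/well, incubated overnight, then treated with pinned compounds (dopamine as control) for 90 min at 37 degrees C. DiscoveRx reagent added for 30 - 60 minutes at room temperature; luminescence read.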
An asterisk follows results filed as active; u = inconclusive; x = not tested or not shown. Hits are enriched below; roughly 6% of the tested compounds scored in any of these assays.

SMILES | D1 PAM | DRD3 antagonist | D1 ag | D1 antagonist | BCR signal inh | DRD3 agonist
C=CCn1c(SCCCCCC)nc(O)cc1=O | -3 | 3 | 6 | 5 | -3% | 7
O=C(O)c1ccc(-n2cc(C(=O)c3ccccc3O)cn2)cc1 | -1 | -13 | 5 | -3 | u | -1
CCOc1ccccc1OCCNC1CCCC1 | -2 | -106* | 0 | 3 | 0% | -7
COc1ccc(-c2cc(C(F)F)nc(-n3nc(C)cc3C)n2)cc1 | -14 | 11 | 6 | -60* | u | 0
Cc1cc(C)cc(Cn2ncc3c4sc(C)cc4n(C)c3c2=O)c1 | 0 | x | 2 | -6 | x | x
CC1(C)C/C(=N\NC(=S)Nc2ccccc2F)c2cc(O)ccc2O1 | -5 | -53* | 1 | -5 | u | -8
CCCCCNc1nc2sc3c(c2c(=O)n1-c1cccc(Cl)c1)CCN(C)C3 | -5 | 6 | 0 | -85* | -5% | -2
COc1cccc(NC(=O)CN(C)C(=O)/C=C/c2ccc3ccccc3n2)c1 | 3 | -13 | -1 | -46* | u | -16
Cc1ccc(NC(=O)Cn2c(-c3ccc(F)cc3)cnc2SCC(=O)Nc2c(C)cccc2C)cc1 | -9 | -71* | 1 | -18 | -11% | -10
COc1ccc(-c2cc(C)no2)cc1S(=O)(=O)NCC1CCN(Cc2cc(C)ccc2C)CC1 | -6 | -10 | 15 | 0 | 3% | -1
COc1ccc(CCNc2nc3cc(OC)c(OC)cc3c3nc(-c4ccccc4)nn23)cc1OC | 0 | x | 1 | -22 | x | 2
CCOc1ccc(C(C)=O)cc1CSC(=N)N | -6 | 13 | 4 | -27 | 2% | 3
CCCCNC(=O)C1c2ccccc2OCC(=O)N1CCc1ccccc1 (stereo unspecified) | x | 3 | x | x | x | 2
Clc1ccc2c(c1)C1CC2CCN1Cc1ccccc1 (stereo unspecified) | x | u | x | x | x | -51
O=C(NCc1ccc(Cl)cc1)c1ccc(-c2ccccc2C(F)(F)F)o1 | -3 | u | 33* | -39* | u | -26
O=C(CN1C(=O)C(=O)N(Cc2ccco2)C1=O)c1c[nH]c2ccccc12 | -1 | 1 | -1 | -9 | u | 7
CC1=C(C(=O)N2CCCCCC2)CC(CC(=O)NCc2ccco2)C(=O)N1Cc1ccccc1 (stereo unspecified) | x | 6 | x | x | x | 2
Cc1ccc(-c2nc3ncccc3o2)cc1NC(=O)c1ccc(-c2cccc(Cl)c2C)o1 | 0 | x | -2 | 0 | x | 6
CCN(CC(=O)Nc1c(F)cccc1F)C(=O)Cc1ccc2c(c1)OCCO2 | -2 | -16 | 0 | -25 | 1% | -7
O=C1C(=C(c2ccccc2)c2ccccc2)Nc2ccccc21 | -12 | -14 | 36* | -7 | u | -5
O=C(NCc1ccc2c(c1)OCO2)c1n[nH]c(=O)c2ccccc12 | -1 | -7 | 0 | -50* | -8% | -7
CCOc1ccccc1NC(=O)Cn1c(=O)n(Cc2ccc(C(=O)NCCCOC)cc2)c(=O)c2ccccc21 | -2 | x | -2 | 4 | x | -23
O=C(NCCc1ccccn1)c1cccc(S(=O)(=O)N2CCc3ccccc32)c1 | -3 | -4 | 9 | -36* | u | -11
O=C(Nc1ncc([N+](=O)[O-])s1)c1cccc([N+](=O)[O-])c1 | -16 | 7 | 32* | -25 | u | 1
C#CCOCCOCCOCCNc1nc(N2CCN(C(=O)[C@H](Cc3cc4ccccc4[nH]3)n3cc([C@@H](N)C(C)CC)nn3)CC2)nc(N2CCN(C(=O)[C@H](CCCCN)n3cc([C@@H](N)CO)nn3)CC2)n1 (stereo partly specified) | -4 | x | 0 | -35* | 4% | x
SMILES | D1 PAM | DRD3 antagonist | D1 ag | D1 antagonist | BCR signal inh | DRD3 agonist
COc1ccc(/C=C/CN2CCC(CO)(Cc3ccccc3Cl)CC2)cc1 | 3 | 9 | 109* | -1 | u | 0
O=C(NCc1cccc(F)c1)c1cccc2c1C(=O)c1ccc(N3CCC(Cc4ccccc4)CC3)cc1S2(=O)=O | x | 5 | x | x | -1% | 12
COc1ccccc1CNC(=O)N1CCN(S(=O)(=O)c2ccccc2)CC1 | 4 | 26 | 2 | -8 | 4% | 30*
CCOC(=O)c1oc2c(c1C)-c1nn(Cc3ccc(Cl)cc3)cc1CC2 | -1 | x | -3 | 7 | x | 6
CCCCN(CC)S(=O)(=O)c1ccc(C(=O)Nc2nnc(COC)o2)cc1 | 0 | -65* | 2 | 5 | -1% | 6
CNc1snc(C)c1C(=O)OC(C)C(=O)Nc1ccccc1 (stereo unspecified) | -6 | 6 | 9 | -32* | u | 0
CCOC(=O)C(NC(=O)CC(C)C)(Nc1sc(C)c(CC)c1C#N)C(F)(F)F (stereo unspecified) | -11 | 7 | 2 | -83* | -1% | 2
Cc1nc2ccc(S(=O)(=O)CCC(=O)Nc3ccc(C(C)C)cc3)cc2s1 | 0 | x | 0 | -57* | x | 2
NC(=O)CC[C@@H]1NC(=O)[C@@H]2CCCN2C(=O)c2cc([N+](=O)[O-])cc(I)c2NCCC[C@@H](C(=O)NC(CC(=O)O)C(N)=O)NC1=O (stereo partly specified) | -5 | 1 | -4 | -1 | 1% | 8
O=C(Oc1cccc2cccnc12)c1ccc2c(c1)OCCO2 | 2 | -84* | 8 | 0 | u | -4
O=C(NCc1ccco1)c1cc([N+](=O)[O-])ccc1N1CCCCC1 | -2 | -2 | 1 | -18 | 1% | -2
COc1ccc(-n2ncc3c2ncn2nc(-c4ccc(OC)c(OC)c4)nc32)cc1 | 4 | x | 1 | -8 | x | 6
C=CCN1CCCC1CNC(=O)c1cc2[nH]nnc2cc1OC (stereo unspecified) | -6 | -81* | -1 | -13 | 2% | -86
O=C(COc1ccc([N+](=O)[O-])cc1)NC(=O)NC1CCS(=O)(=O)C1 (stereo unspecified) | -6 | 11 | 5 | -45* | -7% | 3
CCc1ccccc1N1CCN(S(=O)(=O)c2ccc(F)c(C)c2)CC1 | -2 | -26 | 7 | -37* | 18% | -3
CCCCn1cc2c(c1-c1ccc(Br)cc1)c(=O)n(C)c(=O)n2C | 1 | x | 2 | 8 | x | 0
Cc1ccc2nc(N3CCN(C(=O)C4COc5ccccc5O4)CC3)sc2c1 (stereo unspecified) | -1 | x | -4 | x | u | 4
CCOc1ccccc1CN1CCN(Cc2[nH]c3ccccc3c2C)CC1CCO (stereo unspecified) | -5 | -53* | 56* | -8 | -4% | -4
CC1CN(CCOCCOc2ccccc2-c2ccccc2)CC(C)O1 (stereo unspecified) | 1 | -21 | 1 | 0 | -1% | -20
COc1ccc(N=C2S/C(=C\c3ccc(OCC(=O)O)cc3)C(=O)N2CCc2c[nH]c3ccccc23)cc1 | -1 | 14 | 3 | -7 | 1% | 9
Cc1cc(NS(=O)(=O)c2ccc(NC(=O)C(CC(C)C)N3C(=O)c4ccccc4C3=O)cc2)nc(C)n1 (stereo unspecified) | 0 | -9 | 2 | -18 | 0% | -7
